Compound activity from PubChem.
Rows were chosen to be rich in hits. Some 5.4% of all compounds tested hit in one or more screens of this group.
CSC inhib – cancer stem cell viability inhibitors, primary screen, luminescence. cancer stem cell-like cells viability. inhibition, % at 7.5 µM. actives 1.1% (n = 300,000); in the data active means inhibition above about 75%; tested in HMLE shEcad cells
PP1 inh – PP1-alpha phosphatase inhibitors, primary screen, counter-screen for PP5 inhibitor project, biochemical, fluorescence, OMFP substrate, single point. inhibition, % at 6.7 µM. purified PP1alpha. AID 2235, 2010. actives 0.9% (n = 320,000);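 active means inhibition above the mean inhibition of all tested compounds plus 3 SD, computed separately for each screening campaign, cut at about 15% in these data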
Target sequence (P62136 whole entry, looked up): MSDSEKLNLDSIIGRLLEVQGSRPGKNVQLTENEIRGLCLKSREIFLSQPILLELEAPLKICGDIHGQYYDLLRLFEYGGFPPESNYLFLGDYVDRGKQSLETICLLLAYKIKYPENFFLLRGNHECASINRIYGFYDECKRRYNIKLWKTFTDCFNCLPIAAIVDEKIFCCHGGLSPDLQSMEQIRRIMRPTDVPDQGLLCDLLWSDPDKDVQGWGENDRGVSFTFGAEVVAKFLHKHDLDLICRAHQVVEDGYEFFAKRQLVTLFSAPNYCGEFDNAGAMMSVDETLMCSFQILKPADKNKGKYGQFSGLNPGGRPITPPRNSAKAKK
ALR H2O2 inh – inhibitors of human ALR sulfhydryl oxidase, primary screen, biochemical, H2O2 detection, HRP-luminol luminescence, single point | purified ALR, DTT oxidation | actives 3.8% (n = 290,000) | inhibition, % (test concentration not listed) | FAD-linked sulfhydryl oxidase ALR (Homo sapiens), P55789;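 active means mean replicate inhibition above about 79%, with every replicate also reaching it, limit read from the data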
Target sequence (P55789 whole entry, looked up): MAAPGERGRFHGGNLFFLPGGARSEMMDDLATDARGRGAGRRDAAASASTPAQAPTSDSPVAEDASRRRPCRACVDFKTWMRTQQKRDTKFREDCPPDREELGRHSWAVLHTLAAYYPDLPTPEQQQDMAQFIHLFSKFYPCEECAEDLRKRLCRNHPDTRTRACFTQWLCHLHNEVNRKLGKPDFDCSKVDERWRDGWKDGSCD
Calb FLC – C. albicans growth inhibition with fluconazole, primary screen, CaCi-2 strain, Alamar Blue fluorescence. C. albicans CaCi-2 (fluconazole-resistant clinical isolate) + fluconazole, 48 h. growth inhibition, % (no concentration beside the values). actives 0.57% (n = 300,000);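 active means growth inhibition above about 58% in most replicates, limit read from the data, passing the limit was not always enough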;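 further: all wells also contain fluconazole at 8 µg/ml as a sub-toxic cotreatment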
PP5 inh – PP5 phosphatase inhibitors, primary screen, biochemical, fluorescence; purified PP5c, OMFP substrate fluorescence; inhibition, % at 6.7 µM; actives 0.18% (n = 320,000); AID 1987, 2009;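 active means inhibition above the campaign's mean inhibition across all tested compounds plus 3 SD, cut at about 9.5% in these data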
A number is an active result; . = inactive; ? = inconclusive; / = not tested or not shown.

SMILES | CSC inhib | PP1 inh | ALR H2O2 inh | Calb FLC | PP5 inh
O=C(CN1C(=O)NC2(CCCCC2)C1=O)Nc1cccc2ncccc12 | . | . | . | / | .
COc1ccccc1NC1C=CS(=O)(=O)C1 (centres undefined) | . | . | 76.3 | . | .
CCOC(=O)c1oc2cccc(O)c2c1CN(Cc1ccccc1)C(C)=O | . | . | 85.2 | . | .
CC1(C)C[C@@H]2C[C@@](C)(CN2C(=O)c2cc(COc3cccc(C(F)(F)F)c3)on2)C1 | 95.8 | . | . | . | .
CC(=O)c1ccc(NC(=O)CSc2nc(=O)n(CCN3CCOCC3)c3c2CCC3)cc1 | . | . | 98 | . | .
O=C(O)CC1S/C(=N/N=C/c2ccc(-c3ccccc3[N+](=O)[O-])o2)NC1=O (centres undefined) | . | . | 98 | . | .
C=CCn1c(SCC(C)=O)nc2scc(-c3ccco3)c2c1=O | . | 15.3 | . | . | .
O=C(Nc1cccc(C(F)(F)F)c1)c1c(O)c2ccccc2[nH]c1=O | . | . | . | . | .
COc1cc(C(=S)N2CCN(c3ccccc3Cl)CC2)cc(O)c1O | . | . | 99 | 91 | .
Cc1cccc(C)c1-n1c(C)cc(/C=C2\NC(=O)NC2=O)c1C | . | . | . | . | .
Cc1ccc(NC(=O)COC(=O)c2ccc(F)cc2Cl)c(Br)c1 | . | . | . | . | .
Oc1cccc(/C=N/NC(=S)Nc2cccnc2)c1O | . | . | 90 | . | .
Cc1cccc(C(=O)Nc2ccc(N3CCN(C(=O)c4ccco4)CC3)cc2)c1 | . | . | . | . | .
CC(Oc1ccc(Br)cc1)C(=O)N(C)CC(=O)Nc1ccc(N2CCOCC2)cc1 (centres undefined) | . | . | 98.7 | . | .
CCCn1nnnc1NCc1ccc(N(CC)CC)cc1 | . | . | 98 | . | .
COc1ccccc1NC(NC(=O)c1cccnc1)C(Cl)(Cl)Cl (centres undefined) | . | . | 88 | . | .
c1ccc(-c2noc(-c3ccc4c(c3)OCO4)n2)nc1 | 95.1 | . | . | . | .
N#Cc1cc(N)c(Nc2ccccc2)cc1C#N | . | . | . | . | .
CC1CC(CC(C)C(=O)Nc2nncs2)C(=O)O1 (centres undefined) | . | . | . | . | .
COc1ccc(CC(=O)N2CCN(C(=O)Cc3ccc(OC)cc3)CC2)cc1 | . | . | . | . | .
Cc1nc2ccccn2c1C(=O)NNC(=O)Nc1ccccc1 | . | . | . | . | .
CC(C(=O)NCCC1=CCCCC1)N1C(=O)c2ccccc2C1=O (centres undefined) | . | . | . | . | .
COc1cccc(CN2CC(C(=O)N(C)Cc3ccc(C)cc3)CCC2=O)c1 (centres undefined) | . | . | . | . | .
Cc1cc(N/N=C/c2ccccc2Cl)nc(NCc2ccccc2)n1 | 94 | 17 | . | . | .
COc1ccc(CCn2c(=O)[nH]c3cc(C(=O)N4CCN(c5ccccc5)CC4)ccc3c2=O)cc1OC | . | . | . | . | .
SMILES | CSC inhib | PP1 inh | ALR H2O2 inh | Calb FLC | PP5 inh
CCOC(=O)c1oc2cccc(O)c2c1C | . | . | . | . | .
Cc1nnc(N2C(=O)C(O)=C(C(=O)c3ccco3)C2c2cccc3ccccc23)s1 (centres undefined) | . | . | . | . | .
COc1ccc(C)cc1NC(=S)NNC(=O)c1ccccc1Cl | . | . | 77.2 | / | .
Clc1cccc(CN2CCc3c([nH]c4ccccc34)C2)c1Cl | 111 | . | . | . | .
CCOc1ccc(-n2c(-c3ccccc3)nnc2-c2ccccc2)cc1 | . | 16 | . | . | .
CCc1cc(C(=O)N2CCN(S(=O)(=O)c3ccc(Cl)cc3)CC2)sc1C | / | . | . | / | .
COc1ccc(S(=O)(=O)N2CCCN(C)CC2)cc1 | . | . | . | . | .
Cc1cc(C)c2c(c1)C1(OCCO1)C(=O)N2 | . | . | . | . | .
CC(=O)c1ccc(OCC(=O)N(C)CC(=O)Nc2ccc(N3CCOCC3)cc2)cc1 | . | . | . | / | .
Oc1[nH]c2ccc(Br)cc2c1N=NC(=S)Nc1ccc(F)cc1 | 82 | . | / | . | .
Cc1cccc(NC(=O)c2nc[nH]c2C(=O)N[C@@H](C)c2ccccc2)c1 | 78 | . | . | / | .
Cc1ccc(-c2cc(C(=O)N3CCN(c4ccccc4O)CC3)c3ccccc3n2)cc1 | . | . | . | . | .
COc1cc(/C=N/NC(=O)CN(Cc2ccco2)S(=O)(=O)c2ccccc2)ccc1O | . | . | 100 | . | .
Cc1ccccc1-n1nc(C(=O)O)c(C)c(C#N)c1=O | . | . | . | . | .
Cc1ccc(S(=O)(=O)CC2CSc3nc(N)cc(=O)n32)cc1 (centres undefined) | . | . | . | . | .
CCOc1ccc(Cc2nnc(SCC(=O)Nc3ccccc3)n(N)c2=O)cc1 | . | . | . | . | .
CCN(CC)CCn1c2c(c(SCC(=O)Nc3nc4ccccc4s3)nc1=O)CCC2 | . | . | 98 | . | .
Cn1ccnc1SCc1cn2ccccc2n1 | / | . | 94 | . | .
O=C(CSCC(=O)Nc1ccccc1)N/N=C/c1c(O)ccc2ccccc12 | . | . | . | 113 | .
Cc1ccccc1S(=O)(=O)NC1OC(=O)C(Oc2ccccc2)=C1Br (centres undefined) | / | . | 95 | . | .
Cc1ccc(NC(=O)c2oc3ccc(S(=O)(=O)N4CCOCC4)cc3c2C)cc1C | . | . | / | . | .
COc1ccc(NC(=O)c2nc[nH]c2C(=O)N[C@@H](CC(C)C)C(=O)OC(C)(C)C)cc1 | 133.0 | . | . | . | .
Cc1ccc(NC2CCCCC2NS(=O)(=O)c2ccccc2)c(C)c1 (centres undefined) | . | . | 86 | . | .
Cc1ccc(C(=O)CN2C(=O)NC3(CCCCC3C)C2=O)s1 (centres undefined) | / | . | / | / | .
Cc1cccc(NC(=O)NNC(=O)c2cc3ccccc3cc2O)c1C | . | . | . | 65 | .
SMILES | CSC inhib | PP1 inh | ALR H2O2 inh | Calb FLC | PP5 inh
CCCCc1ccc(-c2nc(N)n[nH]2)cc1 | . | . | . | . | .
CC(C)c1ccc2c(c1)C1(NN=C(c3ccccc3)S1)C(=O)N2 (centres undefined) | 116 | 16 | . | ? | .
CCCC(=O)NC(c1ccco1)c1c(O)ccc2ccccc12 (centres undefined) | / | . | . | . | .
O=C(Cc1ccccc1)Nc1ccccc1CO | . | . | . | / | .
CCCc1sc(N/N=C/c2ccccn2)nc1-c1ccc(Br)cc1 | 126 | . | . | . | .
Cc1cc(=O)[nH]c(N/N=C/c2c(O)n(-c3ccccc3)c(=O)c3ccccc23)n1 | . | 17 | / | . | .
C=CCn1c(N)c(C(=O)NCc2cccnc2)sc1=S | . | . | 98.5 | . | .
